This is an account of results in PubChem BioAssay (NCI).

Common to all, as to assay: NCI-60 one-dose screen, 48 h (100 = growth as untreated, 0 = no growth, -100 = all killed)
What all share (settings): 10 µM unless noted

For assay [1], the system named is SR leukemia.
The subject of assay [2] is RPMI-8226 leukemia.
Assay [3] concerns OVCAR-8 ovarian.
Assay [4] deals with OVCAR-5 ovarian.
Assay [5] concerns OVCAR-4 ovarian.
For assay [6], the system named is SK-OV-3 ovarian.
For assay [7], the system named is IGROV1 ovarian.
In assay [8] the test system is OVCAR-3 ovarian.
Assay [9] deals with HS 578T breast.
Assay [10] relates to NCI/ADR-RES ovarian.
For assay [11], the system named is T-47D breast.
Assay [12] relates to BT-549 breast.
For assay [13], the system named is MDA-MB-435 melanoma.
For assay [14], the system named is SW-620 colon.
Assay [15] has as its system MCF7 breast.
Assay [16] has as its system HCT-116 colon.
For assay [17], the system named is HCC-2998 colon.
Assay [18] relates to KM12 colon.

This is part of a sample that, as a whole, favours compounds with a hit. Of some 83,000 tested, about 20% had one in any assay.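 Percent growth is the endpoint: 0 to 100 indicates growth inhibition (40 means 60% inhibition), 0 means no net growth, and negative values indicate cell death.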 Unmarked numbers belong to inactive results. Calls of active or inactive are those of the source. How the source made its calls: active means growth percent below 10; inactive means the rest.

Turning to `O=C1C(=O)c2ccccc2C(O)=C1CCCc1ccc(C2CCCC2)cc1`, the growth was -49.3% (active) in assay [1]; 7.4% (active) in assay [2]; 31.7% in [3]; 24.9% in assay [4]; 23.4% in assay [5]; 55% in [6]. In addition, the growth is 50.8% in assay [7]; 39.3% in assay [8]; 31.7% in assay [9]; 37.6% in assay [10]; 59.8% in assay [11]; 40.3% in assay [12]. Besides, the growth in assay [13] was 42%; in [14] it was 24.3%; in assay [15] it was 33.3%; in assay [16], 16.6%; in assay [17] it was 36.7%; in assay [18] it was 27.6%.

As to `CC(O)C(N)=O` (stereo unspecified), the growth was 102% in [1]; 111% in assay [2]; 110% in assay [3]; 101% in assay [4]; 97.4% in assay [5]; 110% in assay [6]. Besides, the growth is 116% in assay [7]; 107% in [8]; 108% in [9]; 118% in assay [10]; 94.7% in assay [11]; 102% in assay [12]. For the same compound, the growth in assay [13] is 103%; in assay [14], 105%; in assay [15], 94.6%; in [16], 94.2%; in assay [17] it was 100%; in assay [18], 103%.

As to `CCOC(=O)NNc1[nH]c(-c2ccc(OC)cc2)cc1C#N`, the growth was -2.04% (active) in assay [1]; 91.2% in [2]; 99.5% in [3]; 87.7% in assay [4]; 153% in assay [5]; 111% in assay [6]. The growth in assay [7] is 57.5%; in assay [8], 107%; in assay [9], 96.3%; in assay [10], 88.9%; in [11], 44.1%; in assay [12], 101%. Further, the growth in assay [13] was 85%; in assay [14], 107%; in [15] it was 69.2%; in [16], 85.4%; in assay [17] it was 39.1%; in assay [18], 74.7%.

In the case of `CCCC(CCC)Oc1ccc(CCCC2=C(O)c3ccccc3C(=O)C2=O)cc1`, the growth in [1] was 38.9%; in assay [2], 22.5%; in assay [3] it was 34.2%; in assay [4] it was 17.2%; in assay [5] it was 25.1%; in [6] it was 37.5%. For the same compound, the growth is 46.7% in assay [7]; 40.8% in assay [8]; 34.6% in assay [9]; 28.7% in assay [10]; 65.4% in assay [11]; 35.5% in assay [12]. The growth was 37.4% in [13]; 28.1% in assay [14]; 29% in assay [15]; 16.7% in assay [16]; 13.4% in [17]; 23.7% in assay [18].

As for `Cn1cnc2nc[nH]c2c1=S`, the growth was 89.6% in [1]; 101% in assay [2]; 105% in assay [3]; 94.8% in [4]; 108% in assay [5]; 105% in assay [6]. For the same compound, the growth is 113% in assay [7]; 115% in assay [8]; 102% in assay [9]; 101% in assay [10]; 96% in assay [11]; 98.6% in [12]. The growth in assay [13] was 109%; in [14] it was 99.8%; in [15], 94.2%; in assay [16] it was 106%; in assay [17] it was 102%; in assay [18], 105%.

With `O=C(CCl)c1ccc2c(c1)CCCC2`, the growth in assay [1] was 7.36% (active); in assay [2] it was 84.6%; in assay [3] it was 95.6%; in [4] it was 107%; in assay [5], 107%; in assay [6], 110%. The growth in [7] was 89.2%; in assay [8], 114%; in assay [9], 94.7%; in assay [10], 108%; in [11], 87.9%; in assay [12] it was 83.5%. Besides, the growth in assay [13] is 111%; in assay [14], 82.6%; in assay [15], 86.5%; in assay [16], 84.2%; in assay [17] it was 111%; in assay [18], 107%.

`N=c1c2c(=O)n3c(nc2nc2sc4ccc(Cl)cc4n12)-c1ccccc1Sc1ccccc1-3`: the growth is 5.86% (active) in assay [1]; 7.72% (active) in assay [2]; 19.8% in assay [3]; 48.2% in assay [4]; 0.243% (active) in assay [5]; 19.5% in assay [6]. The growth is 2.34% (active) in [7]; 20.9% in [8]; 35.1% in assay [9]; 12.3% in assay [10]; 1.99% (active) in assay [11]; 1.57% (active) in [12]. Further, the growth is 0.844% (active) in assay [13]; 26.1% in assay [14]; 6.98% (active) in assay [15]; 7.35% (active) in assay [16]; 6.95% (active) in [17]; 22.6% in assay [18].

`Clc1ccc(I)c2ccccc12`: the growth in [1] is 102%; in assay [2] it was 104%; in [3], 102%; in assay [4], 107%; in [5], 107%; in assay [6], 103%. In addition, the growth is 107% in [7]; 108% in [8]; 98.9% in assay [9]; 109% in [10]; 96.8% in assay [11]; 94.6% in assay [12]. Also, the growth is 108% in assay [13]; 107% in [14]; 95.8% in assay [15]; 97.4% in [16]; 107% in [17]; 110% in assay [18].

On to `Cc1ccc(CC(=O)O)c(C)c1`, for which the growth in assay [1] is 94.1%; in assay [2] it was 104%; in [3] it was 100%; in [4], 98.8%; in assay [5], 105%; in assay [6], 108%. Besides, the growth in assay [7] was 112%; in assay [8], 103%; in assay [9] it was 101%; in assay [10] it was 101%; in assay [11], 97.1%; in assay [12], 119%. In addition, the growth in [13] was 108%; in assay [14], 102%; in [15] it was 95.7%; in assay [16], 107%; in [17], 89.8%; in assay [18], 105%.

Regarding `COc1ccc(/C=C(/C(=O)N2CCCCC2)c2cc(OC)c(OC)c(OC)c2)cc1`, the growth is 13.6% in [1]; 15.7% in assay [2]; 34.4% in assay [3]; 35.1% in [4]; 56.8% in [5]; 27.6% in [6]. Besides, the growth is 42% in assay [7]; -19.2% (active) in assay [8]; 20.9% in [9]; 6.26% (active) in assay [10]; 45.8% in assay [11]; 53.6% in assay [12]. For the same compound, the growth is -51.3% (active) in assay [13]; 23.2% in [14]; 18.2% in [15]; 17.6% in assay [16]; 46.8% in [17]; 16% in [18].

In the case of `CCCCCCCCCCCCCCCCCC1=NCCN1CCNC(C)=O`, the growth was 19.3% in [1]; 91% in assay [2]; 98.2% in assay [3]; 91.7% in [4]; 95.2% in assay [5]; 107% in [6]. Also, the growth in assay [7] is 91.1%; in assay [8], 94.7%; in [9] it was 110%; in assay [10], 98.2%; in assay [11] it was 85.8%; in [12] it was 99.1%. Moreover, the growth in assay [13] is 103%; in assay [14], 107%; in [15] it was 79.2%; in assay [16], 69.1%; in [17] it was 92.3%; in assay [18] it was 73.4%.

With `COc1cc2c(/C=C3\C(=O)Nc4ccc(Br)cc43)c(Cl)n(C)c2cc1C`, the growth in assay [1] was 0.77% (active); in assay [2], 0.149% (active); in assay [3], 17.8%; in [4] it was 13.4%; in assay [5], 45.6%; in [6], 24.7%. Further, the growth in assay [7] was -10.2% (active); in assay [8], -23.5% (active); in [9] it was 40.2%; in [10] it was -17.7% (active); in assay [11], 64.4%; in [12], 35.1%. Further, the growth in assay [13] was 7.32% (active); in assay [14] it was 31.9%; in assay [15], 23.9%; in assay [16], 5.1% (active); in assay [17] it was -39.4% (active); in [18] it was -21.5% (active).

Regarding `O=C(O)c1ccc(Br)nc1`, the growth was 95.9% in assay [1]; 98.7% in assay [2]; 98.3% in assay [3]; 86.1% in assay [4]; 98.6% in assay [5]; 92.3% in assay [6]. Further, the growth in assay [7] was 107%; in assay [8], 102%; in assay [9], 102%; in assay [10] it was 102%; in assay [11], 99.1%; in assay [12], 106%. For the same compound, the growth in [13] was 103%; in assay [14] it was 97.1%; in [15] it was 93.8%; in assay [16], 98%; in [17] it was 104%; in [18] it was 107%.

As for `CC[N+](C)(C)N`, the growth is 93.8% in [1]; 101% in [2]; 98.3% in assay [3]; 111% in assay [4]; 102% in [5]; 109% in assay [6]. Besides, the growth in assay [7] was 111%; in assay [8], 114%; in [9] it was 108%; in [10], 109%; in assay [11], 103%; in assay [12], 105%. For the same compound, the growth in [13] was 109%; in [14], 105%; in [15], 91.7%; in assay [16], 99%; in assay [17] it was 113%; in assay [18], 107%.

For the compound `CN(C)CCOC(=O)C(C)(C)C`, the growth in assay [1] was 99.5%; in assay [2], 106%; in assay [3], 99.7%; in assay [4], 103%; in assay [5], 111%; in assay [6], 112%. In addition, the growth in assay [7] was 106%; in assay [8], 111%; in assay [9], 105%; in [10] it was 110%; in [11], 103%; in [12], 112%. Further, the growth was 104% in assay [13]; 91.6% in assay [14]; 99.3% in assay [15]; 103% in assay [16]; 110% in [17]; 106% in [18].

Turning to `Cc1ccc(NC(=O)CCl)cc1Cl`, the growth in [1] was 51.9%; in assay [2] it was 91%; in [3], 92.9%; in assay [4], 108%; in assay [5], 89.2%; in [6], 102%. Further, the growth in assay [7] was 63.8%; in assay [8] it was 114%; in assay [9], 93.8%; in assay [10], 107%; in [11] it was 90.2%; in [12], 76.7%. Also, the growth in assay [13] was 90.9%; in assay [14], 95.5%; in [15], 87.5%; in assay [16], 106%; in assay [17] it was 115%; in assay [18], 111%.

With `CCOC(=O)c1cc(C(=O)c2ccc(Br)cc2)n2cc(C)cc(C)c12`, the growth in [1] was 98.1%; in assay [2] it was 83.7%; in [3], 102%; in assay [4], 115%; in assay [5], 91.6%; in [6], 86.2%. Further, the growth in assay [7] was 102%; in assay [8] it was 104%; in [9], 89.2%; in assay [10], 99.6%; in assay [11], 80.3%; in assay [12] it was 79%. Also, the growth in [13] is 102%; in [14], 103%; in assay [15], 90%; in assay [16] it was 75.3%; in assay [17], 102%; in assay [18], 98.9%.
